Compound activity as filed in PubChem BioAssay.
In the library only some 3.8% were active in any assay of this set; here they are far more common.
proKLK7 act = proKLK7 (human) activation, primary screen | activation, % at 7 µM | P49862 | actives 0.9% (n = 370,000) | purified proKLK7, EDANS-DABCYL substrate fluorescence; 100% is mature enzyme control, 0% vehicle;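 active means activation above the mean of all tested compounds plus 3 SD, computed per campaign excluding outliers beyond control limits, cut at about 13% in these data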
Target sequence (P49862 whole entry, looked up): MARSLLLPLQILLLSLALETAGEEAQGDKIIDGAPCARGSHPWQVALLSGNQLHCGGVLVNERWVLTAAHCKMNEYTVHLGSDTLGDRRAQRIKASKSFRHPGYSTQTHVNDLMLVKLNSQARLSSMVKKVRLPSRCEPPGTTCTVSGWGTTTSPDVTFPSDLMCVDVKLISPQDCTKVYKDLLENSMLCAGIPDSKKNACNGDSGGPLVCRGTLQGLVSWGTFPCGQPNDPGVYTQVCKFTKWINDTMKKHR
FGF22 binding = FGF22 (human) thermal shift binding; activity (Tm shift, normalised), % at 9.99 µM; actives 1.5% (n = 340,000); recombinant FGF22 thermal shift, SYPRO orange fluorescence; percent of sucrose octasulfate shift, DMSO zero; Q9HCT0;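 active means mean Tm shift, scaled 0 neutral to 100 positive control, at about 1.3% or above, every replicate too, limit read from the data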
Target sequence (Q9HCT0 whole entry, looked up): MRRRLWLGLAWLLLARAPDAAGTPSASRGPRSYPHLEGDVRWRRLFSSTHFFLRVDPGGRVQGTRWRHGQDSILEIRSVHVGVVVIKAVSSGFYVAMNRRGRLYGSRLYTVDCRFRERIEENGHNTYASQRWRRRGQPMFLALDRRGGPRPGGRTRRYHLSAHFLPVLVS
ADAM17 inh = inhibits human ADAM17. recombinant ADAM17, EDANS/DABCYL FRET peptide cleavage. P78536. inhibition, % at 6.95 µM. actives 0.83% (n = 370,000);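 active means inhibition above the mean of compounds lying between control limits plus 3 SD, set per campaign, cut at about 8.5% in these data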;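 further: 0% = DMSO-only wells as the low control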
Ecoli rRNA inh = inhibitors of bacterial rRNA selective over humanized ribosomes; E. coli WT GFP vs humanized-ribosome RFP mutants, fluorescence, 24 h; hits give low values; DMSO median 0, no signal -100; GFP signal change (wild-type ribosome), % (test concentration not listed); actives 1.6% (n = 350,000);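 active means significant combined selectivity score with lowered wild-type GFP, culture density cut under 30%, mutant RFP and density less affected; inactive means any of these conditions unmet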
ADAM10 inh = ADAM10 inhibition, QFRET primary screen; actives 0.62% (n = 370,000); AID 720582; recombinant ADAM10, EDANS/DABCYL FRET peptide cleavage, 3 h; O14672; inhibition, % at 7 µM;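 active means inhibition above a per-campaign cutoff equal to the mean of compounds falling between control-based bounds plus 3 SD, cut at about 20% in these data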;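 further: 0% = DMSO wells while the 100% control is not disclosed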
ADAM10 confirm = confirmation of inhibitors of human ADAM10; shares compounds with ADAM10 inh; ADAM10 QFRET peptide cleavage, EDANS fluorescence; inhibition, % at 6.95 µM; actives 1% (n = 2,100); AID 743208;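 active means inhibition above about 20% chosen separately for each screening run, limit read from the data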;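 further: 0% = DMSO wells and 100% = marimastat wells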
ADAM17 ctr = inhibits human ADAM17 in ADAM10 exosite counter-screen. inhibition, % at 6.95 µM. shares compounds with ADAM10 inh. actives 0.5% (n = 2,100). ADAM17 QFRET peptide cleavage, EDANS fluorescence;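 active means mean triplicate inhibition above the solvent-only control wells' mean plus 3 SD, cut at about 12% in these data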;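 further: 0% = DMSO wells and 100% = marimastat wells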
ADAM10 ctr = counter-screen for ADAM17 exosite inhibitors: inhibitors of human ADAM10; inhibition, % at 6.95 µM; shares compounds with ADAM17 inh; recombinant ADAM10, EDANS/DABCYL FRET peptide cleavage, 3 h; AID 743256; actives 47% (n = 2,900);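 active means mean inhibition over the triplicate runs exceeds the activity threshold set in the earlier primary screen, cut at about 20% in these data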;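 further: 0% = DMSO wells and 100% = marimastat wells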
ADAM17 confirm = human ADAM17 inhibition, confirmation. inhibition, % at 6.95 µM. recombinant ADAM17, EDANS/DABCYL QFRET peptide cleavage. shares compounds with ADAM17 inh. actives 65% (n = 2,900);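 active means mean inhibition across replicates above the hit cutoff set in the primary screen, cut at about 8.5% in these data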;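 further: 0% = DMSO wells and 100% = marimastat wells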
Active calls of the source: *; · = not tested or not shown.

SMILES	proKLK7 act	FGF22 binding	ADAM17 inh	Ecoli rRNA inh	ADAM10 inh	ADAM10 confirm	ADAM17 ctr	ADAM10 ctr	ADAM17 confirm
Cc1ccc(NC(=O)COC(=O)CC2CC3CCC2C3)cc1S(=O)(=O)N1CCOCC1 (centres undefined)	0.2	-0.2	12.4*	-23.8	23.3*	0.9	0.2	10.6	8.0
O=C(CNC(=O)C1COc2ccccc2O1)N/N=C\c1ccccc1Cl (centres undefined)	-0.2	-0.1	-0.6	16.4	8.2	·	·	·	·
O=C(CNC(=O)c1cccs1)OCc1ccc(Cl)cc1	0.2	-0.2	0.5	-0.3	7.8	·	·	·	·
Nc1ccc(S(=O)(=O)O)cn1	0.5	-0.1	-2.5	14.4	-0.5	·	·	·	·
COc1cc(C(=O)Nc2cccc3cccnc23)cc(OC)c1OC	0.7	·	-3.5	·	2.3	·	·	·	·
CCn1cc([N+](=O)[O-])c(C(=O)N2N=C(c3ccc4ccccc4c3)CC2c2ccccc2O)n1 (centres undefined)	-1.0	·	9.1*	·	24.4*	8.2	2.5	33.2*	17.9*
C=CC[C@@H](CC(=O)N(CCO)Cc1ccccc1)C(=O)N[C@H](COC(=O)[C@@H](CC=C)Cc1ccc(F)cc1)c1ccccc1	0.4	0.0	15.3*	5.4	34.4*	9.2	4.3	33.3*	17.0*
CO[C@H]1CN(C)C(=O)c2ccc(NS(=O)(=O)c3ccccc3)cc2OC[C@@H](C)N(C)C[C@@H]1C	·	·	·	-0.2	·	·	·	·	·
COCC#Cc1cnc2c(c1)C(=O)N([C@@H](C)CO)C[C@@H](C)[C@@H](CN(C)S(=O)(=O)c1ccccc1)O2	·	-0.1	·	-0.8	·	·	·	·	·
CC(C)(N[C@@H](Cc1c[nH]c2ccccc12)C(=O)NCC(c1ccccc1)c1ccccc1)C(=O)NC1CCCCC1	·	·	9.9*	·	21.1*	7.9	2.8	39.8*	18.6*
CN(C)Cc1cn(CC[C@H]2CC[C@@H](NS(=O)(=O)c3ccc(-c4ccccc4)cc3)[C@@H](CO)O2)nn1	·	-0.3	·	-3.7	·	·	·	·	·
O=C(NCCCc1ccccc1)[C@H](Cc1c[nH]c2ccccc12)NC1(C(=O)NCCc2c[nH]c3ccccc23)CCC1	·	·	15.8*	·	31.4*	9.8	3.3	30.5*	14.3*
O=C(Nc1cccc(Cl)c1)c1cc(S(=O)(=O)NCCc2ccc(Cl)cc2)ccc1F	0.1	0.1	13.1*	-36.6	28.9*	11.1	4.3	34.1*	17.4*
C[C@@H]1CN([C@@H](C)CO)C(=O)Cc2cc(NC(=O)Nc3ccc(C(F)(F)F)cc3)ccc2O[C@@H]1CN(C)Cc1ccc(C(=O)Nc2ccccc2N)cc1	·	0.1	·	0.5	·	·	·	·	·
COc1ccc(OC(F)(F)F)cc1CC1(C)C(=O)Nc2ccc(S(=O)(=O)NC3CCCCC3)cc21 (centres undefined)	0.0	0.4	10.2*	3.8	22.9*	0.0	0.7	40.2*	18.4*
Nc1nc(-c2ccccc2)c(-c2ccccc2)s1	-0.2	·	6.1	·	5.9	·	·	·	·
COc1ccc(Nc2oc(COc3cccc(C)c3)nc2C#N)cc1	-1.0	·	10.3*	·	29.7*	4.3	1.4	20.7*	13.0*
O=C(C[C@@H]1CC[C@@H]2[C@H](COC[C@@H](O)CN2C(=O)Nc2ccc(C(F)(F)F)cc2)O1)NC1Cc2ccccc2C1	·	-0.1	·	-57.5	·	·	·	·	·
CCC(=O)N(C)C[C@H]1Oc2cc(C#CCN(C)C)ccc2S(=O)(=O)N([C@@H](C)CO)C[C@@H]1C	·	-0.1	·	1.4	·	·	·	·	·
C/C(=N/Nc1ccc([N+](=O)[O-])cc1)c1ccc(C)cc1C	-0.8	0.3	9.6*	-9.5	23.1*	7.5	2.5	18.9	14.9*
Cc1ccc(-n2c(N)c(C#N)c(-c3ccc(Cl)cc3)c(C#N)c2=O)cc1	-11.7	·	-2.4	·	6.2	·	·	·	·
O=C(NC1Cc2ccccc2C1)[C@@H]1[C@@H](CO)[C@@H]2Cn3c(ccc(C4=CCCCC4)c3=O)[C@@H]2N1CC1CC1	·	-0.3	·	-9.2	·	·	·	·	·
Cc1ccc(S(=O)(=O)N(C)C[C@H]2Oc3cc(Br)ccc3S(=O)(=O)N([C@H](C)CO)C[C@H]2C)cc1	0.9	0.0	17.0*	-3.6	30.6*	1.4	0.3	11.6	6.7
O=C(Oc1ccc(OC(=O)c2ccco2)c(S(=O)(=O)c2ccc(Cl)cc2)c1)c1ccco1	-0.5	·	8.8*	·	26.4*	4.2	1.6	19.7	9.7*
CC(C)(C)NC(=O)C(c1c[nH]c2ccccc12)N(C(=O)Cn1nnc(-c2ccc(F)cc2)n1)c1cccc(O)c1 (centres undefined)	0.2	1.0	14.1*	·	28.4*	8.0	3.0	32.4*	18.6*
SMILES	proKLK7 act	FGF22 binding	ADAM17 inh	Ecoli rRNA inh	ADAM10 inh	ADAM10 confirm	ADAM17 ctr	ADAM10 ctr	ADAM17 confirm
C[C@@H]1CCCCO[C@H](CN(C)S(=O)(=O)c2ccc(F)cc2)[C@H](C)CN([C@@H](C)CO)C(=O)c2cc(NC(=O)Nc3ccccc3)ccc2O1	·	0.0	·	0.8	·	·	·	·	·
CCn1cc([N+](=O)[O-])c(C(=O)N2N=C(c3cccc4ccccc34)CC2c2ccccc2O)n1 (centres undefined)	-0.7	·	9.3*	·	23.0*	6.9	1.8	29.1*	16.9*
O=C1OCCN1C(=O)[C@H]1[C@H](c2ccc(Cl)cc2)C(c2ccccc2)=NN1c1ccccc1	-212.2	0.0	-69.4	21.1	-261.9	·	·	·	·
CCn1nc([N+](=O)[O-])c(C(C#N)c2nc3cc(C(F)(F)F)ccc3s2)c(Cl)c1=O (centres undefined)	-0.3	·	11.0*	·	27.6*	4.8	2.9	22.8*	13.7*
COc1ccc(-c2cc(-c3ccccc3O)[nH]n2)cc1OC	-0.3	·	7.0	·	11.4	·	·	·	·
CC(=O)N[C@@H]1CC[C@@H](CCNC(=O)Nc2ccc(C(F)(F)F)cc2)O[C@@H]1CO	·	-0.4	·	-62.1	·	·	·	·	·
O=C1Nc2ccccc2OCc2cn(nn2)CC[C@H]1Cc1ccc(-c2ccccc2)cc1	·	·	·	-8.8	·	·	·	·	·
O=C(NCC(c1ccccc1)c1ccccc1)[C@H](Cc1c[nH]c2ccccc12)NC1(C(=O)NC2CCCCC2)CCC1	·	·	13.8*	·	24.4*	7.0	2.5	34.2*	23.8*
